Assay results: PubChem BioAssay (NCI)
Compounds without any hit were thinned out: in the full panel of roughly 79,000, 15% have a hit. Active and inactive are the calls of the source. Rule as the data show it: active = growth inhibition above about 70%; inactive = the rest.

Key:
[1] = NCI Yeast Anticancer Drug Screen. Data for the rad52 strain (AID 147);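 also: 0% = growth of vehicle-treated control cultures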; conditions: S. cerevisiae rad52 mutant growth inhibition, hits give high values
How it was run: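 Genetically altered yeast (DNA damage repair defect) treated with compound; inhibition calculated relative to vehicle.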

[2] = NCI Yeast Anticancer Drug Screen. Data for the wt1 strain (AID 149);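 also: 0% = growth of vehicle-treated wt1 cultures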; conditions: S. cerevisiae wt1 strain (SPY 50644) growth inhibition, hits give high values
How it was run: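 Yeast wt1 strain exposed to compounds; growth inhibition measured relative to vehicle-treated controls.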

[3] = NCI Yeast Anticancer Drug Screen. Data for the rad50EPP+ strain (AID 151);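 also: 0% = growth of vehicle-treated control cultures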; conditions: S. cerevisiae rad50 mutant strain, hits give high values
How it was run: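 Strain rad50EPP+; compound exposure; % growth inhibition vs vehicle.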

[4] = NCI Yeast Anticancer Drug Screen. Data for the mgt1 strain (AID 153); conditions: S. cerevisiae mgt1 mutant growth inhibition, hits give high values
How it was run: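 Read-out: yeast growth inhibition vs vehicle control. Strain mgt1, drawn from a panel altered in DNA damage repair or cell cycle control.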

[5] = NCI Yeast Anticancer Drug Screen. Data for the rad50 strain (AID 155);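 also: 0% = growth of vehicle-only cultures of the same strain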; conditions: S. cerevisiae rad50 strain growth inhibition, hits give high values
How it was run: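 Yeast carrying a defined DNA repair defect were exposed to test compounds, and growth was compared with vehicle-treated controls to give percent inhibition.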

[6] = NCI Yeast Anticancer Drug Screen. Data for the mec2-1 strain (AID 157); conditions: S. cerevisiae mec2-1 strain, hits give high values
How it was run: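 Cells of the genetically defined mec2-1 yeast strain are incubated with test compound. Inhibition of growth is calculated against vehicle-treated controls.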

[7] = NCI Yeast Anticancer Drug Screen. Data for the rad14 strain (AID 159);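 also: 0% = growth of vehicle-treated control cultures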; conditions: S. cerevisiae rad14 strain growth inhibition, hits give high values
How it was run: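 Yeast cells carrying a defined DNA-repair defect were exposed to compounds, and growth inhibition was calculated relative to vehicle-treated control cultures.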

[8] = NCI Yeast Anticancer Drug Screen. Data for the CLN2oe strain (AID 163);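 also: 0% = growth of vehicle-only control cultures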; conditions: S. cerevisiae CLN2oe strain, hits give high values
How it was run: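 Strain altered in cell-cycle control, incubated with compound; growth compared to solvent-treated controls.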

[9] = NCI Yeast Anticancer Drug Screen. Data for the cln2 rad14 strain (AID 165);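 also: 0% = growth equal to vehicle treated cultures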; conditions: S. cerevisiae cln2 rad14 strain, hits give high values
How it was run: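 The screen exposed genetically defined yeast (cln2 rad14) to test compounds and scored growth inhibition relative to vehicle-treated controls.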

[10] = NCI Yeast Anticancer Drug Screen. Data for the bub3 strain (AID 167); conditions: S. cerevisiae bub3 mutant strain, hits give high values
How it was run: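 Compounds were applied to a genetically altered yeast strain carrying a cell-cycle control defect. Growth inhibition was scored against vehicle-treated controls.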

[11] = NCI Yeast Anticancer Drug Screen. Data for the wt2 strain (AID 169);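 also: 0% = growth of vehicle-treated yeast cultures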; conditions: S. cerevisiae wt2 strain growth inhibition, hits give high values
How it was run: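 Steps: yeast strain treated with compound; growth recorded; inhibition calculated relative to cultures given vehicle alone.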

[12] = NCI Yeast Anticancer Drug Screen. Data for the mlh1 strain (AID 171);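 also: 0% = growth of vehicle-treated control cultures of the same strain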; conditions: S. cerevisiae mlh1 strain growth inhibition, hits give high values
How it was run: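 Yeast screen: mutant strain plus compound, growth scored against vehicle control wells.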

[13] = NCI Yeast Anticancer Drug Screen. Data for the sgs1 strain (AID 173);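 also: 0% = growth of vehicle-only control cultures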; conditions: S. cerevisiae sgs1 mutant, hits give high values
How it was run: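 Inhibition of yeast growth served as the measure. The mutant strain was treated with each compound, and growth was normalised to cultures receiving vehicle alone.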

[14] = NCI Yeast Anticancer Drug Screen. Data for the mlh1 rad18 strain (AID 175); conditions: S. cerevisiae mlh1 rad18 strain growth inhibition, hits give high values
How it was run: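 Compound-treated yeast growth, normalised to vehicle controls. Strain bears defined DNA repair mutations.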

[15] = NCI Yeast Anticancer Drug Screen. Data for the rad18 strain (AID 177); conditions: S. cerevisiae rad18 mutant growth inhibition, hits give high values
How it was run: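 Inhibition values reflect reduced yeast growth compared with vehicle-treated controls, using a strain engineered with a DNA damage repair defect.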

[16] = NCI Yeast Anticancer Drug Screen. Data for the sgs1 mgt1 strain (AID 161);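 also: 0% = growth of cultures given vehicle only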; conditions: S. cerevisiae sgs1 mgt1 strain, hits give high values
How it was run: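 Read-out: growth inhibition vs vehicle controls. Cells: mutant yeast strain deficient in DNA damage repair.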

[17] = at 5.0 µM (retest, dose inferred, filed as 0.5)
[18] = at 50.0 µM (retest, dose inferred, filed as 5.0)

Measured: growth inhibition

O=C1C(Cl)=C(Cl)C(Cl)(Cl)C(Cl)C1(Cl)Cl (stereo not given)
active: [1]; at 11.0 µM 71% | [1]; at 33.0 µM 99% | [1]; at 100.0 µM 99% | [2]; at 33.0 µM 94% | [2]; at 100.0 µM 99% | [3]; at 33.0 µM 90% | [3]; at 100.0 µM 99% | [4]; at 33.0 µM 99% | [4]; at 100.0 µM 99% | [5]; at 33.0 µM 99% | [5]; [18] 98% | [5]; at 50.0 µM 99.3% | [5]; at 100.0 µM 99% | [6]; at 33.0 µM 99% | [6]; [18] 99% | [6]; at 50.0 µM 99.5% | [6]; at 100.0 µM 99% | [7]; at 33.0 µM 99% | [7]; at 100.0 µM 99% | [8]; at 33.0 µM 99% | [8]; at 100.0 µM 99% | [9]; [18] 96% | [9]; at 50.0 µM 96.8% | [10]; at 33.0 µM 99% | [10]; [18] 98% | [10]; at 50.0 µM 99.5% | [10]; at 100.0 µM 97% | [11]; at 33.0 µM 100% | [11]; at 100.0 µM 99% | [12]; at 33.0 µM 99% | [12]; at 100.0 µM 99% | [13]; at 11.0 µM 81% | [13]; at 33.0 µM 100% | [13]; at 100.0 µM 99% | [14]; [18] 99% | [14]; at 50.0 µM 99.4% | [15]; at 3.7 µM 73% | [15]; at 11.0 µM 90% | [15]; at 33.0 µM 99% | [15]; at 100.0 µM 99%
inactive: [1]; at 1.2 µM 14% | [1]; at 3.7 µM 27% | [2]; at 1.2 µM 2% | [2]; at 3.7 µM 5% | [2]; at 11.0 µM 21% | [3]; at 1.2 µM 20% | [3]; at 3.7 µM 34% | [3]; at 11.0 µM 58% | [4]; at 1.2 µM 5% | [4]; at 3.7 µM 25% | [4]; at 11.0 µM 45% | [5]; at 1.2 µM 16% | [5]; at 3.7 µM 26% | [5]; [17] 21% | [5]; at 11.0 µM 58% | [6]; at 1.2 µM 8% | [6]; at 3.7 µM 29% | [6]; [17] 22% | [6]; at 11.0 µM 49% | [7]; at 1.2 µM 17% | [7]; at 3.7 µM 25% | [7]; at 11.0 µM 44% | [8]; at 1.2 µM 15% | [8]; at 3.7 µM 38% | [8]; at 11.0 µM 54% | [9]; [17] 9% | [10]; at 1.2 µM 11% | [10]; at 3.7 µM 28% | [10]; [17] 5% | [10]; at 11.0 µM 59% | [11]; at 1.2 µM -14% | [11]; at 3.7 µM -6% | [11]; at 11.0 µM 54% | [12]; at 1.2 µM 12% | [12]; at 3.7 µM 26% | [12]; at 11.0 µM 66% | [13]; at 1.2 µM -7% | [13]; at 3.7 µM 36% | [14]; [17] 26% | [15]; at 1.2 µM 40%

Cc1ccc(CNc2ccc(Br)cc2)cc1
inactive: [1]; at 1.2 µM 5% | [1]; at 3.7 µM 7% | [1]; at 11.0 µM 18% | [1]; at 33.0 µM 66% | [2]; at 1.2 µM -29% | [2]; at 3.7 µM -28% | [2]; at 11.0 µM -27% | [2]; at 33.0 µM 24% | [3]; at 1.2 µM -10% | [3]; at 3.7 µM -11% | [3]; at 11.0 µM -4% | [3]; at 33.0 µM 14% | [3]; at 100.0 µM 64% | [4]; at 1.2 µM 16% | [4]; at 3.7 µM 12% | [4]; at 11.0 µM 27% | [4]; at 33.0 µM 69% | [5]; at 1.2 µM 17% | [5]; at 3.7 µM 6% | [5]; [17] 61% | [5]; at 11.0 µM 16% | [5]; at 33.0 µM 67% | [5]; at 50.0 µM 62.8% | [6]; at 1.2 µM 1% | [6]; at 3.7 µM 2% | [6]; [17] 63% | [6]; at 11.0 µM 17% | [6]; at 33.0 µM 66% | [7]; at 1.2 µM -17% | [7]; at 3.7 µM -18% | [7]; at 11.0 µM -2% | [16]; [17] -19% | [8]; at 1.2 µM -9% | [8]; at 3.7 µM 11% | [8]; at 11.0 µM 6% | [8]; at 33.0 µM 34% | [9]; [17] 61% | [10]; at 1.2 µM -7% | [10]; at 3.7 µM 11% | [10]; [17] 32% | [10]; at 11.0 µM 26% | [10]; at 33.0 µM 63% | [11]; at 1.2 µM -31% | [11]; at 3.7 µM -30% | [11]; at 11.0 µM -13% | [11]; at 33.0 µM 35% | [12]; at 1.2 µM -32% | [12]; at 3.7 µM -31% | [12]; at 11.0 µM -21% | [12]; at 33.0 µM 40% | [13]; at 1.2 µM -17% | [13]; at 3.7 µM -17% | [13]; at 11.0 µM -15% | [13]; at 33.0 µM 34% | [14]; [17] 28% | [14]; at 50.0 µM 60.2% | [15]; at 1.2 µM -6% | [15]; at 3.7 µM -15% | [15]; at 11.0 µM -7% | [15]; at 33.0 µM 49%
active: [1]; at 100.0 µM 88% | [2]; at 100.0 µM 82% | [4]; at 100.0 µM 92% | [5]; [18] 89% | [5]; at 100.0 µM 82% | [6]; [18] 90% | [6]; at 50.0 µM 76.7% | [6]; at 100.0 µM 93% | [7]; at 33.0 µM 71% | [7]; at 100.0 µM 92% | [16]; [18] 94% | [8]; at 100.0 µM 81% | [9]; [18] 97% | [10]; [18] 94% | [10]; at 100.0 µM 91% | [11]; at 100.0 µM 87% | [12]; at 100.0 µM 85% | [13]; at 100.0 µM 72% | [14]; [18] 77% | [15]; at 100.0 µM 77%
